PubChem BioAssay
Activity calls are given as the source filed them. Unless noted, the rule behind the calls is not given here.

Key:
[1] = tested on: Wnt5a (protein binding on small-molecule microarray); test: small molecules binding Wnt5a protein – biophysical, small-molecule microarray, 635/667 nm fluorescence, primary screen (AID 1142); conditions: 635 nm fluorescence, higher = more signal;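 note: fluorescence read at 667 nm with signal to noise per printed feature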
[2] = ATP-based viability of Huh7 replicon cells – cell-based, CellTiter-Glo luminescence, basal, 48 h, cytotoxicity control for HCV replication inhibitor project, primary screen (AID 1143); conditions: higher = more signal, called active from +8 up or from −8 down;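 note: Huh7 hepatoma cells carrying a hepatitis C replication reporter with no stimulus; test concentration not given here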
[3] = Pseudomonas biofilm growth suppression – PAO1 strain, BacTiter-Glo luminescence, LB-PBS, primary screen (AID 1144); conditions: P. aeruginosa PAO1 biofilm, 12 h, higher = more signal
[4] = basal CRE-LacZ reporter activity in PC12 – cell-based, unstimulated, primary screen (AID 1145); conditions: no forskolin, luminescence, 4.5 h, higher = more signal, called active from +8 up or from −8 down
[5] = forskolin-driven CRE-LacZ activity in PC12 – cell-based, CRE-LacZ reporter, forskolin-stimulated, primary screen (AID 1146); conditions: luminescence, 4.5 h, higher = more signal, called active from +8 up or from −8 down;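 note: PC12 cells with 6xCRE LacZ reporter stimulated by forskolin 10 µM; beta-galactosidase reporter signal reflecting CREB driven transcription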
[6] = molecular target: Streptavidin (Streptomyces avidinii) (UniProt P22629); test: compounds binding control protein streptavidin – biophysical, small-molecule microarray, 635/667 nm fluorescence, artefact control for SMM compound annotation, primary screen (AID 1147); conditions: higher = more signal;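 note: signal reflects streptavidin binding to arrayed compounds as a control protein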
[7] = probe aInhba binding on compound microarray – biochemical, small-molecule microarray, 635/667 nm fluorescence, primary screen (AID 1148); conditions: higher = more signal;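 note: score merges 667nm spot fluorescence with signal-to-noise for antibody binding to printed compounds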
[8] = molecular target: Torsin-1A (Homo sapiens) (UniProt O14656); test: TOR1A wild-type binding on microarray – cell lysate, small-molecule microarray, lysate, 635/667 nm, primary screen (AID 1149); conditions: COS7 hTOR1A-WT lysate, 635 nm fluorescence, higher = more signal
[9] = molecular target: Torsin-1A (Homo sapiens) (UniProt O14656); test: torsin A mutant lysate binding on microarrays – cell lysate, small-molecule microarray, COS7 lysate, 635/667 nm fluorescence, primary screen (AID 1150); conditions: COS7 hTOR1A mutant lysate, 635 nm fluorescence, higher = more signal;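 note: score pools 667 nm emission and signal to noise measuring lysate protein binding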
[10] = tested on: Sonic hedgehog protein (Shh); test: Sonic hedgehog microarray binding compounds – biochemical, small-molecule microarray, 635/667 nm fluorescence, primary screen (AID 1151); conditions: 635 nm fluorescence, higher = more signal;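 note: Shh protein binding to compounds spotted on small-molecule microarray slides; score combines spot fluorescence intensity with signal-to-noise across triplicate slides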
[11] = optical density shifts of acrAB sulA E. coli – strain DRC41, OD650, 48 h, E. coli filamentation inducer project, primary screen (AID 1152); conditions: higher = more signal, called active from +8 up or from −8 down;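 note: E. coli MC1000 strain DRC41 lacking acrAB efflux pump and sulA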
[12] = probe aLefty1 binding on compound microarray – biochemical, small-molecule microarray, 635/667 nm fluorescence, primary screen (AID 1153); conditions: higher = more signal;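 note: score merges spot fluorescence with signal-to-noise ratio from the scanned slide images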
[13] = plasmodial surface anion channel blockers, osmotic lysis – cell-based, P. falciparum Indochina, OD700, 1 h, primary screen (AID 1154); conditions: P. falciparum Indochina infected RBC osmotic lysis, higher = more signal, called active from +8 up or from −8 down
[14] = plasmodial surface anion channel blockers, osmotic lysis – cell-based, P. falciparum Indochina, OD700, 2 h, primary screen (AID 1155);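 note: lysis reports solute entry through the parasite surface anion channel PSAC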; conditions: P. falciparum Indochina infected erythrocytes, higher = more signal, called active from +8 up or from −8 down
[15] = changes in parasitized red cell lysis, either direction – P. falciparum Indochina, OD700, 3 h, PSAC antagonist project, primary screen (AID 1156); conditions: P. falciparum-infected erythrocytes, osmotic lysis, higher = more signal, called active from +8 up or from −8 down
[16] = plasmodial surface anion channel blockers, osmotic lysis – cell-based, P. falciparum Indochina, OD700, 18 h, primary screen (AID 1157); conditions: P. falciparum Indochina infected erythrocytes, osmotic lysis OD700, 18 h; higher = more signal, called active from +8 up or from −8 down
[17] = S6 kinase pathway phospho-S6 level changes – cell-based, A549, cytoblot, luminescence, serum-stimulated, primary screen (AID 1158); conditions: 5 h, higher = more signal;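 note: serum-stimulated A549 lung adenocarcinoma cells; signal is phosphorylated S6 detected by cytoblot immunostaining with HRP secondary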
[18] = molecular target: NADPH oxidase 2 (Homo sapiens) (UniProt P04839); test: compounds shifting NOX2 Amplex Red fluorescence – cell-based, HEK293-NOX2, PMA-stimulated, NOX inhibitor project, primary screen (AID 1159); conditions: 45 min, higher = more signal, called active from +8 up or from −8 down; note: test concentration not given here
[19] = molecular target: NADPH oxidase 4 (Homo sapiens) (UniProt Q9NPH5); test: compounds shifting NOX4 Amplex Red fluorescence – cell-based, HEK293-NOX4, tetracycline-induced, NOX inhibitor project, primary screen (AID 1160); conditions: HEK293-NOX4, Amplex Red H2O2 fluorescence, 45 min; higher = more signal, called active from +8 up or from −8 down
[20] = molecular target: NADPH oxidase 5 (Homo sapiens) (UniProt Q96PH1); test: compounds shifting NOX5 Amplex Red fluorescence – cell-based, HEK293-NOX5, NOX inhibitor project, primary screen (AID 1161); conditions: HEK293-NOX5, ionomycin, 45 min, higher = more signal
NADPH oxidase 5 (Homo sapiens), sequence (Q96PH1 whole entry, looked up): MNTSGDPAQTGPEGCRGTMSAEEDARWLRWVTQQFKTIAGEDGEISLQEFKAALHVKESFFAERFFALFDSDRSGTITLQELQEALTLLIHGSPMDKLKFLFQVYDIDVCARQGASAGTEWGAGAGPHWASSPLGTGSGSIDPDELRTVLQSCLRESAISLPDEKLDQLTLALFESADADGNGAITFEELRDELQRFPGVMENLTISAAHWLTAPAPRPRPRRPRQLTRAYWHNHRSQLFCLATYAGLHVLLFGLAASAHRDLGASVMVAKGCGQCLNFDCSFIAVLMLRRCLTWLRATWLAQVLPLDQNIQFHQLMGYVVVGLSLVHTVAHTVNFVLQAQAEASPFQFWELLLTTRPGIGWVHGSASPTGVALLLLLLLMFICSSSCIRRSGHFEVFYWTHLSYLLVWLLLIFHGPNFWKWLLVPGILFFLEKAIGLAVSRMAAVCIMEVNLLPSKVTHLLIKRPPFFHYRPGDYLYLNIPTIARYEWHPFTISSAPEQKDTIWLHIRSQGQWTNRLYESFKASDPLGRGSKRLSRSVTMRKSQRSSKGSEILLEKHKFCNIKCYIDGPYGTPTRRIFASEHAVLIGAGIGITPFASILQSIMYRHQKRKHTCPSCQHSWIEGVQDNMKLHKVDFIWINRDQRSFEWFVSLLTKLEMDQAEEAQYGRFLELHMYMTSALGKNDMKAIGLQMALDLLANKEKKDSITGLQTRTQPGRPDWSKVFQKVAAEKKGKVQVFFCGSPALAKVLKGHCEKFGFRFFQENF

Streptavidin (Streptomyces avidinii), sequence (P22629 whole entry, looked up): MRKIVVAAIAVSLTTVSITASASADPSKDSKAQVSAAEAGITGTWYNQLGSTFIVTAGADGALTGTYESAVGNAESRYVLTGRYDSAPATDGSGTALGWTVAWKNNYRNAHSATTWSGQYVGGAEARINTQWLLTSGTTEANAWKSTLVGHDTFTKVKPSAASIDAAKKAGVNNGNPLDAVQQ
Torsin-1A (Homo sapiens), sequence (O14656 whole entry, looked up): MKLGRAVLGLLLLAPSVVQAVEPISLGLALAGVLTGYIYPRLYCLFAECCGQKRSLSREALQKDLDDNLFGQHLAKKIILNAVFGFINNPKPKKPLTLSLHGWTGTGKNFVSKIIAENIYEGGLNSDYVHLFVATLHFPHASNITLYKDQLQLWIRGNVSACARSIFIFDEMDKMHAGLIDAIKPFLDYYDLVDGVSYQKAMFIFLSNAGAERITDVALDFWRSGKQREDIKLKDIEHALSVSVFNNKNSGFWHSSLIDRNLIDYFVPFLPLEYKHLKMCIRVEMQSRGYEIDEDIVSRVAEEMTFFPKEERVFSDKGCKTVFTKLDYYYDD
NADPH oxidase 4 (Homo sapiens), sequence (Q9NPH5 whole entry, looked up): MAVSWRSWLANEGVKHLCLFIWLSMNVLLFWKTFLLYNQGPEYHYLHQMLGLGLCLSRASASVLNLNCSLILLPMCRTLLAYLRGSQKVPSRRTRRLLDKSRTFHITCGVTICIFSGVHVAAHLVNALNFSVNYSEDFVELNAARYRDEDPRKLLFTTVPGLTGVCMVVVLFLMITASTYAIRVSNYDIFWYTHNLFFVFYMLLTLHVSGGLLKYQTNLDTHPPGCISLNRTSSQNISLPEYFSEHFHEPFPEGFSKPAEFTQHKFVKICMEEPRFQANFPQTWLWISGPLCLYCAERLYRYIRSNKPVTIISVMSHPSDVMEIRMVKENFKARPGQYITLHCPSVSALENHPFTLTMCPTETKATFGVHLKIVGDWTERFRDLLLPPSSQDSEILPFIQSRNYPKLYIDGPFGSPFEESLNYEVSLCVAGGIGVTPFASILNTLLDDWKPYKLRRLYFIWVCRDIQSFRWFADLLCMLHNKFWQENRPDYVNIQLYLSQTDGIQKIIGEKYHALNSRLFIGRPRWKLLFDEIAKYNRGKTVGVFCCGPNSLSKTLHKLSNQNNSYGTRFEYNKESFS
NADPH oxidase 2 (Homo sapiens), sequence (P04839 whole entry, looked up): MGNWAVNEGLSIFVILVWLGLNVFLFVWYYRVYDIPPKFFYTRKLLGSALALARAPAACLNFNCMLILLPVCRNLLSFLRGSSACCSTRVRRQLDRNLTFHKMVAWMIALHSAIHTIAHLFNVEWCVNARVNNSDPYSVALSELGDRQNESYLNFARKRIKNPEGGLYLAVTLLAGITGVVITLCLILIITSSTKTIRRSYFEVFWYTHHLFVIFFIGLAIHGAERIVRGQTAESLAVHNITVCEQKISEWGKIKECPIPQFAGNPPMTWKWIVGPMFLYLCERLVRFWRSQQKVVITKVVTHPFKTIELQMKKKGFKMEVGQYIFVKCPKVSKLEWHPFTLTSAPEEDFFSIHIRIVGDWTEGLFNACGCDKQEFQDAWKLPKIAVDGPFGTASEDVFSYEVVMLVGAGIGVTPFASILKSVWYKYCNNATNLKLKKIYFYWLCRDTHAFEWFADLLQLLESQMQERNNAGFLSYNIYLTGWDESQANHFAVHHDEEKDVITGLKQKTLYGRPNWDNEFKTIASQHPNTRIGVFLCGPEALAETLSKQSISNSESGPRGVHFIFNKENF

Structure (SMILES)	composite z-score [1]	z-score [2]	z-score [3]	z-score [4]	z-score [5]	composite z-score [6]	composite z-score [7]	composite z-score [8]	composite z-score [9]	composite z-score [10]	z-score [11]	composite z-score [12]	z-score [13]	z-score [14]	z-score [15]	z-score [16]	z-score [17]	z-score [18]	z-score [19]	z-score [20]
C=C(COC)C(=O)CC[C@@H](OC(=O)c1cccnc1)c1ccc(OCCO)cc1	1.71	-7.08 (inactive)	0.403 (inactive)	5.67 (inactive)	0.0067 (inactive)	-0.23	0.0471	0.889	0.321	1.54	-0.717 (inactive)	0.235	7.63 (inactive)	2.3 (inactive)	-1.61 (inactive)	1.21 (inactive)	-0.482	0.838 (inactive)	0.211 (inactive)	-2.85
COCCOC(=O)N1C(=O)[C@@]2(c3cc(C#Cc4ccc(OC)cc4)ccc31)[C@H](C(=O)Nc1nc3ccccc3s1)[C@H]1C(=O)O[C@H](c3ccccc3)[C@H](c3ccccc3)N1[C@@H]2c1ccc(O)cc1	0.472	-3.43 (inactive)	-1.8 (inactive)	-1.83 (inactive)	0.673 (inactive)	0.768	0.266	0.198	0.811	1.91	1.05 (inactive)	0.703	3.75 (inactive)	0.756 (inactive)	1.2 (inactive)	1.22 (inactive)	0.709	1.49 (inactive)	-0.118 (inactive)	0.791
CC(C)OC(=O)C=C1C[C@@H](c2ccc(C(F)(F)F)cc2)O[C@@H](c2ccc(C(F)(F)F)cc2)O1	-0.1	-3.23 (inactive)	-1.17 (inactive)	-0.723 (inactive)	-0.163 (inactive)	-0.208	-0.157	0.827	0.483	-0.831	0.609 (inactive)	-0.0954	2.79 (inactive)	-0.301 (inactive)	-0.101 (inactive)	-1.05 (inactive)	0.569	0.283 (inactive)	-0.175 (inactive)	-0.0582
NCCCCCCNC(=O)[C@@H]1C[C@@H]2C(=O)N[C@@H](CCCCN)C(=O)N2[C@@H]1c1cccc(OCCO)c1	0.57	0.0957 (inactive)	-0.537 (inactive)	-0.26 (inactive)	-0.119 (inactive)	0.125	0.094	-0.324	1.2	1.5	0.68 (inactive)	0.784	3.51 (inactive)	0.289 (inactive)	-0.147 (inactive)	0.472 (inactive)	-0.447	0.937 (inactive)	1.02 (inactive)	1.01
OCCCC1=CC(c2ccc(CN3CCCC3)cc2)N(Cc2sc3ccccc3c2Cl)CC1 (stereo not given)	0.774	-2.99 (inactive)	0.00672 (inactive)	0.96 (inactive)	-0.134 (inactive)	0.37	0.0633	0.598	0.842	1.46	-1.6 (inactive)	0.527	7.15 (inactive)	1.29 (inactive)	0.314 (inactive)	1.19 (inactive)	-0.319	-5.42 (inactive)	-2.03 (inactive)	-2.27
[N-]=[N+]=NCc1ccccc1C[C@]1(C(N)=O)N=C(c2ccc(OCCCO)cc2)O[C@H]1c1ccccc1	0.0841	-3.8 (inactive)	-1.02 (inactive)	0.101 (inactive)	0.0159 (inactive)	0.363	0.0227	0.851	0.885	-1.23	1.06 (inactive)	-0.227	21 (active)	3.55 (inactive)	0.0533 (inactive)	0.913 (inactive)	0.349	-3.27 (inactive)	-0.839 (inactive)	-1.95
CC=CC(O)C1C=CC2C(=O)N(c3ccccc3)C(=O)C2N1Nc1ccccc1F (stereo not given)	0.713	-0.118 (inactive)	0.103 (inactive)	0.481 (inactive)	1.23 (inactive)	-0.0607	0.572	0.804	0.42	-0.371	-0.857 (inactive)	0.762	4.36 (inactive)	1.24 (inactive)	0.164 (inactive)	0.512 (inactive)	-0.819	-1.11 (inactive)	-2.88 (inactive)	-2
Cc1ccc(S[C@]2(C(=O)O)CC(=O)N(Cc3cc(C(F)(F)F)cc(C(F)(F)F)c3)[C@@H]2c2ccc(CO)cc2)cc1	-0.256	0.0756 (inactive)	-0.00769 (inactive)	0.621 (inactive)	0.573 (inactive)	-0.882	-0.128	-0.272	-0.62	-1.26	-1.21 (inactive)	-0.239	2.76 (inactive)	1.01 (inactive)	1.44 (inactive)	0.769 (inactive)	-0.482	0.86 (inactive)	-0.271 (inactive)	0.0502
COCCOC(=O)N1C(=O)[C@@]2(c3cc(C#CCNC(N)=O)ccc31)[C@H](C(=O)N1CCc3cc(OC)c(OC)cc3C1)[C@H]1C(=O)O[C@H](c3ccccc3)[C@H](c3ccccc3)N1[C@@H]2c1ccccc1OCCO	0.358	-2.32 (inactive)	-0.772 (inactive)	0.0776 (inactive)	-0.979 (inactive)	0.639	0.0301	0.969	0.498	1.81	1.83 (inactive)	0.479	3.14 (inactive)	0.178 (inactive)	0.435 (inactive)	-0.244 (inactive)	1.81	1.58 (inactive)	1.09 (inactive)	-0.672
